According to the supplement of paper PMC6555819:

Experiments:
Assay in all cases: PBM binding z-score (relative to random genomic background probes); higher = stronger binding; sequences stand for … in GC…GCGATTGACAGCGTAGAATGAAGG
[1] = tested on: PPARg:RXRa DBDmut IVT, anti-RXR (DBD mutation: RXRa K156A/R161A, NR concentration 270 nM, RXRa partner concentration 90 nM)
Procedure, shortened: (§1)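 Custom Agilent 4×180K protein-binding microarrays carried double-stranded probes. Their 34-nt variable regions held direct-repeat seeds, single-nucleotide variants, half-site ablations and random human genomic background sequences. Arrays were incubated 1 h with ligand-free nuclear receptor dimers in PBS pH 7.4, 2% milk, 0.02% Triton X-100, 1 mM DTT, 0.2 mg/mL BSA and 0.4 mg/ml salmon testes DNA. Antibodies against each partner (one per run) detected binding, and scanned fluorescence was regression-normalized. Binding z-scores use random background probes as reference.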

[2] = tested on: PPARg:RXRa IVT, anti-PPARg (NR concentration 270 nM, RXRa partner concentration 90 nM)
Procedure, shortened: as §1

[3] = tested on: PPARg DBDmut:RXRa IVT, anti-PPARg (DBD mutation: PPARg1 K132A/R137A, NR concentration 270 nM, RXRa partner concentration 90 nM)
Procedure, shortened: as §1

[4] = tested on: PPARg DBDmut IVT, anti-PPARg (DBD mutation: PPARg1 K132A/R137A, NR concentration 270 nM)
Procedure, shortened: as §1

[5] = tested on: PPARg homodimer (NR concentration 180 nM)
Procedure, shortened: as §1

[6] = tested on: PXR:RXRa (NR concentration 270 nM, RXRa partner concentration 90 nM)
Procedure, shortened: as §1

[7] = tested on: PXR homodimer (NR concentration 270 nM)
Procedure, shortened: as §1

[8] = tested on: RARa:RXR (NR concentration 270 nM, RXRa partner concentration 90 nM)
Procedure, shortened: as §1

[9] = tested on: RARa homodimer (NR concentration 270 nM)
Procedure, shortened: as §1

[10] = tested on: RARb:RXRa (NR concentration 270 nM, RXRa partner concentration 90 nM)
Procedure, shortened: as §1

Row | Sequence | PBM binding z-score [1] | PBM binding z-score [2] | PBM binding z-score [3] | PBM binding z-score [4] | PBM binding z-score [5] | PBM binding z-score [6] | PBM binding z-score [7] | PBM binding z-score [8] | PBM binding z-score [9] | PBM binding z-score [10]
1 | AGAATGAGGTTATTAAGATCAGGGTATTGCGGTC | 3.41 | 2.66 | 0.601 | 0.558 | 1.18 | 1.21 | 1.07 | 1.28 | 0.859 | 1.32
2 | TCTTGTAGATCAAAGGATAAGAAAGCCGAAGCCT | 1.75 | 0.245 | 0.639 | -0.158 | 0.25 | -0.0029 | -0.483 | -0.193 | 0.315 | -0.125
3 | AGACTGAGGTTAAGATCAGGGAAACAGAATACAT | 0.0393 | 0.554 | -0.0816 | -0.0692 | 0.531 | 0.903 | 0.258 | 1.84 | -0.0293 | 1.7
4 | TGATATAGGTAAACAGGTGAAAGTCCGTAAGTTA | 5.35 | 5.64 | 1.01 | 0.48 | 0.911 | 0.29 | 0.346 | 0.703 | 1.11 | 0.511
5 | TCTATTAGTCGAAGGGCAACCGACGAGTCCGTTT | 2.28 | 0.642 | 0.468 | 0.866 | 0.702 | 0.597 | 0.535 | 0.379 | 0.63 | 1.36
6 | TCTAGTTGGTCACGGAGGTCAGACACGACGGGTA | 2.48 | 3.14 | 0.816 | 0.0631 | 2.07 | 2.96 | 0.703 | 2.79 | 0.955 | 3.26
7 | GCATATAGGTAATACAAGGTGAGAGTCCGATTGT | 4.28 | 3.14 | 1.33 | 0.73 | 0.397 | 0.114 | 0.184 | 1.59 | 0.608 | 0.335
8 | TTACCAAGATGAAGGTCGTTGATCCCTCTGTAGA | 0.471 | 0.0475 | 0.286 | 0.663 | 0.704 | 1.15 | -0.0787 | 1.18 | 0.48 | 0.617
9 | CCTAGTTGGTCAGGAGGTCACACGCCGGATATGA | 1.84 | 3.74 | 0.471 | -0.188 | 3.2 | 4.12 | 1.31 | 4.32 | 1.9 | 3.71
10 | CCTCGGAGGACAACAGTAGGTCAGAGCTGCCAGA | 1.42 | 2.02 | -1.19 | -2.12 | 0.785 | 0.462 | -0.203 | 0.798 | -0.275 | 2.05
11 | TCTCGGAGGACACGGAAGGTCAGAGCTCGACATC | 1.04 | 1.13 | -0.462 | -0.403 | 1.27 | 2.53 | 0.114 | 2.45 | -0.138 | 3.44
12 | ACTAATAGTTGAGACGAGGGCAACCGATAGGTTG | -0.206 | 0.29 | -0.296 | 0.434 | -0.0381 | 2.33 | 0.121 | 1.08 | -0.0731 | 1.34
13 | CGAACTCGGTCAAGGACAGTGAATCTCCGCACGC | 3.2 | 2.25 | -0.0732 | -0.272 | -0.336 | 0.0143 | -0.196 | 0.378 | -0.323 | 2.62
14 | CTCGAAAGGTCGTGCTCAGGTGAGTATTCCAAAC | 0.897 | 1.51 | 0.28 | 0.396 | 1.7 | 3.33 | 0.16 | 4.06 | 0.262 | 3.76
15 | CCTGCTAGGTCCATGGTCAGCTAAAGCAGCTCGC | -0.414 | -0.603 | -1.47 | -1.26 | -0.704 | -0.449 | -1 | -0.64 | -1.05 | 0.441
16 | CGAACTAGGTCATTGGCAGGACAGTGAATAGTAA | 8.14 | 8.31 | 3.04 | 0.566 | 1.51 | 1.61 | -0.0888 | 2.11 | 0.516 | 3.71
17 | AGAATGAGGTTATATGTAGATCAGGGAAGAAAGT | 3.28 | 2.52 | 1.48 | 1.02 | 1.32 | 1.2 | 0.891 | 1.75 | 1.37 | 1.57
18 | TAGCCTAGGTCATGCGGGGCAGTATAGTGTCGGC | 1.69 | 3.02 | 0.874 | -0.0244 | 0.993 | 2.16 | -0.37 | 2.61 | -0.595 | 3.75
19 | ATACCAAGGTGATCGTGAGGTCGGTGATACTAAC | 0.199 | 1.12 | -0.398 | 0.469 | 0.85 | 0.944 | 0.32 | 0.998 | 0.866 | 1.11
20 | CCTGCTAGGTCATGGTCAGCTCATCTACAGTATG | 4.36 | 3.86 | -0.0537 | -0.157 | 1.09 | 1.52 | -0.186 | 2.4 | 0.349 | 4.08
21 | GCTTGTAGATCATGGTTAAGAAAGACTAAGCTAA | 0.856 | 0.283 | 0.687 | -0.0333 | 0.17 | -0.334 | -0.29 | -0.161 | -0.00288 | -0.371
22 | TTACCAAGGTGAGCCGAGGTCGTTGATCCAACTC | 1.46 | 2.45 | 0.0524 | 0.067 | -0.0527 | 4.95 | 0.39 | 1.95 | -0.75 | 1.99
23 | ATATGTAGGTTATAGGGTCATTCAGTTTGCGCAT | 7.51 | 7.16 | 2.03 | 1.57 | 3.17 | 4.88 | 8.92 | 5.18 | 1.96 | 3.19
